Source: PubChem
Only some compounds are listed: those with a hit (about 3% of all), similar ones and a draw of the others.
PAFAH1B2 inh: inhibitors of human PAFAH1B2. inhibition, % at 3.39 µM. actives 1.2% (n = 340,000). recombinant PAFAH1B2, FP-rhodamine activity probe, fluorescence polarization. AID 492953;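 active = inhibition above the mean of all tested compounds plus 3 SD, cut at about 24% in these data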
Target sequence (P68402 whole entry, looked up): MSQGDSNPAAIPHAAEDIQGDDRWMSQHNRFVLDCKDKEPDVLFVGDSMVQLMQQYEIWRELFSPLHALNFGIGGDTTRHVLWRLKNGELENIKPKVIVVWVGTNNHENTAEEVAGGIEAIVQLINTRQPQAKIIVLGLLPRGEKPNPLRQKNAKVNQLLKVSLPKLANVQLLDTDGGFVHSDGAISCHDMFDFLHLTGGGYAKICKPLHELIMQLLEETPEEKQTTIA
PAFAH2 inh: PAFAH2 (human) inhibition | Q99487 | recombinant PAFAH2, FP-rhodamine activity probe, fluorescence polarization | inhibition, % at 3.39 µM | actives 0.99% (n = 340,000) | AID 492956;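 active = inhibition above the mean over all tested compounds plus 3 SD, cut at about 30% in these data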;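 note: inhibitors block probe labeling of enzyme so polarization drops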
ATG4B inhibitor: blocks human ATG4B protease cleavage of LC3 substrate; actives 0.51% (n = 340,000); AID 504462; inhibition, % at 8.33 µM; Q9Y4P1; ATG4B cleavage of LC3-PLA2, NBD-HPC fluorescence, 1 h; in the data active = inhibition above about 40%
PAFAH1B3 FP inh: PAFAH1B3 (human) inhibition; Q15102; recombinant PAFAH1B3, FP-rhodamine probe, fluorescence polarization; inhibition, % at 3.39 µM; actives 0.28% (n = 340,000); AID 492972;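 active = inhibition above the screen-wide average of all tested compounds plus 3 SD, cut at about 25% in these data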
pPAFAH FP inh: inhibitors of human plasma PAF acetylhydrolase (pPAFAH) | recombinant pPAFAH, FP-rhodamine probe fluorescence polarization | inhibition, % at 3.39 µM | Q13093 | actives 1.5% (n = 330,000);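 active = inhibition above the mean inhibition across the screen plus 3 SD, cut at about 25% in these data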;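 note: inhibitors block binding of the rhodamine activity-based probe so polarization drops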
Target sequence (Q13093 whole entry, looked up): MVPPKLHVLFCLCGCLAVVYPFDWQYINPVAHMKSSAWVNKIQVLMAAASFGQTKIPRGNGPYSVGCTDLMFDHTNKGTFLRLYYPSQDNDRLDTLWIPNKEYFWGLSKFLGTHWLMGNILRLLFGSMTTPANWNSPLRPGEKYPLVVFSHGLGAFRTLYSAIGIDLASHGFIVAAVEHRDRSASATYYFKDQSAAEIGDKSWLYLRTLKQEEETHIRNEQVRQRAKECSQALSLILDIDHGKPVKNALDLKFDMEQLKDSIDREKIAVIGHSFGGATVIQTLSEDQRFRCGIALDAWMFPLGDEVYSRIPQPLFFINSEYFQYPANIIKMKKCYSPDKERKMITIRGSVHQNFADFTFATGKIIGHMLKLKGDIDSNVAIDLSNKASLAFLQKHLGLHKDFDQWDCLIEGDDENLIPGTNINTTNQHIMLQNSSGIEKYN
DAGLB inhibitor: blocks human DAGLB lipase activity; Q8NCG7; HEK293T DAGLB membrane lysate, EnzChek fluorogenic substrate; inhibition, % at 5.17 µM; actives 0.059% (n = 340,000); AID 504411; in the data active = inhibition above about 34%
A number is an active result.

CC(=O)Nc1nc(-c2ccc3c(c2)CCN3S(C)(=O)=O)cs1 was read as PAFAH1B2 inh inactive, PAFAH2 inh inactive, ATG4B inhibitor inactive, PAFAH1B3 FP inh inactive, pPAFAH FP inh inactive and DAGLB inhibitor inactive.
For O=S(=O)(O)c1cc(O)c2cc(Nc3ccccc3)ccc2c1 the results were PAFAH1B2 inh 26.0, PAFAH2 inh 41.6, ATG4B inhibitor inactive, PAFAH1B3 FP inh 43.2 and DAGLB inhibitor inactive.
CS(=O)(=O)C1=NSC2=NC(=O)/C(=C\c3cccn3-c3ccc(Cl)cc3)C(=N)N21 was read as PAFAH1B2 inh 64, PAFAH2 inh inactive, ATG4B inhibitor inactive, PAFAH1B3 FP inh inactive, pPAFAH FP inh inactive and DAGLB inhibitor inactive.
For CCc1nnc(NC(=O)C23CC4CC(CC(C4)C2)C3)s1 the results were PAFAH1B2 inh 30, PAFAH2 inh inactive, ATG4B inhibitor inactive, PAFAH1B3 FP inh inactive, pPAFAH FP inh inactive and DAGLB inhibitor inactive.
CC(CC(=O)NNC(=O)c1cccc(Cl)c1)c1ccccc1 (stereo not drawn) was read as PAFAH1B2 inh inactive, PAFAH2 inh inactive, ATG4B inhibitor inactive, PAFAH1B3 FP inh inactive, pPAFAH FP inh inactive and DAGLB inhibitor inactive.
Screening Oc1c(Cl)cc(Cl)cc1C=Nc1ccccc1N1CCCC1 returned pPAFAH FP inh 30.
Screening Cn1cnc(S(=O)(=O)N2CCN(c3ccc(Cl)cc3)CC2)c1 returned PAFAH1B2 inh 28.4, PAFAH2 inh inactive, ATG4B inhibitor inactive, PAFAH1B3 FP inh inactive, pPAFAH FP inh inactive and DAGLB inhibitor inactive.
For COc1ccc(NS(=O)(=O)c2cccc(NC(=O)c3ccccn3)c2)cc1 the results were PAFAH1B2 inh inactive, PAFAH2 inh inactive, ATG4B inhibitor inactive, PAFAH1B3 FP inh inactive, pPAFAH FP inh 26 and DAGLB inhibitor inactive.
CN(CC(=O)Nc1ccc(S(=O)(=O)N2CCCC2)cc1)Cc1c(F)cccc1Cl was read as PAFAH1B2 inh inactive, PAFAH2 inh inactive, ATG4B inhibitor inactive, PAFAH1B3 FP inh inactive, pPAFAH FP inh inactive and DAGLB inhibitor inactive.
Screening COCCCNC(=S)N(Cc1cccnc1)Cc1ccc(OC)c(OC)c1 returned PAFAH1B2 inh inactive, PAFAH2 inh inactive, ATG4B inhibitor inactive, PAFAH1B3 FP inh inactive, pPAFAH FP inh inactive and DAGLB inhibitor inactive.
For COC(=O)C1CCN(CC(=O)Nc2ccc(C(=O)Nc3ccccc3OC)cc2)CC1 the results were PAFAH1B2 inh inactive, PAFAH2 inh inactive, ATG4B inhibitor inactive, PAFAH1B3 FP inh inactive, pPAFAH FP inh inactive and DAGLB inhibitor inactive.
For CC1CC(NC(=O)N(C)C)N(C)C(=O)N1 (stereo not drawn) the results were PAFAH1B2 inh inactive, PAFAH2 inh inactive, ATG4B inhibitor inactive, PAFAH1B3 FP inh inactive, pPAFAH FP inh inactive and DAGLB inhibitor inactive.
O=C(NC1CC1)c1cc(Cl)nc2ccccc12 was read as PAFAH1B2 inh inactive, PAFAH2 inh inactive, ATG4B inhibitor inactive, PAFAH1B3 FP inh inactive and DAGLB inhibitor inactive.
Screening O=C(CN1CCN(S(=O)(=O)c2cccc(Br)c2)CC1)N1CCCCC1 returned PAFAH1B2 inh inactive, PAFAH2 inh inactive, ATG4B inhibitor inactive, PAFAH1B3 FP inh inactive, pPAFAH FP inh inactive and DAGLB inhibitor inactive.
Screening CCOC(=O)c1c(NC(=O)Cc2ccccc2)sc2c1CC(C)(C)NC2(C)C returned PAFAH1B2 inh inactive, PAFAH2 inh inactive, ATG4B inhibitor inactive, PAFAH1B3 FP inh inactive, pPAFAH FP inh 31.9 and DAGLB inhibitor inactive.
S=C1NC2(CCCCC2)Nc2ccccc21 was read as PAFAH1B2 inh inactive, PAFAH2 inh inactive, ATG4B inhibitor inactive, PAFAH1B3 FP inh inactive, pPAFAH FP inh inactive and DAGLB inhibitor inactive.
C=CC[C@H](CC(=O)NCCO)C(=O)N[C@H](COC(=O)[C@@H](CC=C)Cc1ccc(F)cc1)c1ccccc1 was read as PAFAH1B2 inh 25, PAFAH2 inh inactive, ATG4B inhibitor inactive, PAFAH1B3 FP inh inactive, pPAFAH FP inh inactive and DAGLB inhibitor inactive.
Screening O=C(CCC(=O)N1CCOc2ccccc21)Nc1cc(F)ccc1F returned PAFAH1B2 inh inactive, PAFAH2 inh inactive, ATG4B inhibitor inactive, PAFAH1B3 FP inh inactive, pPAFAH FP inh inactive and DAGLB inhibitor inactive.
`Cc1ccc(NC2=C([N+](=O)[O-])CS(=O)(=O)C2)cc1` gave PAFAH1B2 inh inactive, PAFAH2 inh inactive, ATG4B inhibitor inactive, PAFAH1B3 FP inh inactive, pPAFAH FP inh inactive and DAGLB inhibitor inactive.
Screening Cc1nn(-c2ccccc2)c(C)c1C(=O)OCC(=O)Nc1ccccc1Cl returned DAGLB inhibitor inactive.
For CC(=O)N(\C=C/C=C/C=C1\Sc2ccccc2C1=O)c1ccccc1 the results were PAFAH1B2 inh inactive, PAFAH2 inh inactive, ATG4B inhibitor inactive, PAFAH1B3 FP inh inactive, pPAFAH FP inh 30 and DAGLB inhibitor inactive.
For Cc1ccc(S(=O)(=O)Nc2cccc(C(=O)NCC3(N4CCCCC4)CCCCC3)c2)cc1F the results were PAFAH1B2 inh inactive, PAFAH2 inh inactive, ATG4B inhibitor inactive, PAFAH1B3 FP inh inactive, pPAFAH FP inh inactive and DAGLB inhibitor inactive.
For Cc1cccc(C)c1NC(=O)CN(C)C(=O)c1cc([N+](=O)[O-])ccc1N1CCOCC1 the results were PAFAH1B2 inh inactive, PAFAH2 inh inactive, ATG4B inhibitor inactive, PAFAH1B3 FP inh inactive, pPAFAH FP inh inactive and DAGLB inhibitor inactive.
For O=C(COC(=O)/C=C/c1cccc(F)c1)NC1CCCCC1 the results were DAGLB inhibitor inactive.
Screening O=C(N/N=C/c1cn(Cc2cccc(F)c2)c2ccccc12)c1cc(O)cc(O)c1 returned PAFAH1B2 inh 26, PAFAH2 inh inactive, ATG4B inhibitor inactive, PAFAH1B3 FP inh 44 and DAGLB inhibitor inactive.
O=C(COC(=O)CC12CC3CC(CC(C3)C1)C2)Nc1ncc(Cl)cc1Cl was read as PAFAH1B2 inh inactive, PAFAH2 inh inactive, ATG4B inhibitor inactive, PAFAH1B3 FP inh inactive, pPAFAH FP inh 26.7 and DAGLB inhibitor inactive.
CC(NS(=O)(=O)c1ccccc1)C1CC2CCC1C2 (stereo not drawn) was read as PAFAH1B2 inh 25.0, PAFAH2 inh inactive, ATG4B inhibitor inactive, PAFAH1B3 FP inh inactive, pPAFAH FP inh inactive and DAGLB inhibitor inactive.
CCCC(N)CCCCCC(=O)O (stereo not drawn) was read as PAFAH1B2 inh inactive, PAFAH2 inh inactive, ATG4B inhibitor inactive, PAFAH1B3 FP inh inactive and DAGLB inhibitor inactive.
COCCn1c(=O)[nH]c(=O)c2c1nc(-c1ccc(-c3ccc(Cl)cc3[N+](=O)[O-])o1)n2Cc1ccccc1 was read as PAFAH1B2 inh inactive, PAFAH2 inh inactive, ATG4B inhibitor inactive, PAFAH1B3 FP inh inactive, pPAFAH FP inh 27 and DAGLB inhibitor inactive.
O=C(COC(=O)c1cccc(S(=O)(=O)NCc2ccccc2)c1)Nc1ccccc1OC(F)F was read as PAFAH1B2 inh inactive, PAFAH2 inh 43.0, ATG4B inhibitor inactive, PAFAH1B3 FP inh inactive, pPAFAH FP inh 31.7 and DAGLB inhibitor inactive.
